MsrA inh: inhibits bovine methionine sulfoxide reductase A | purified bovine MsrA, absorbance read-out | inhibition, % at 15.5 µM | 360,000 compounds, 0.75% hits; in the data active means inhibition above about 4.5%;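 further: 0% = vehicle wells with enzyme and 100% = reference inhibitor wells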
EBNA-1 inhibitor: blocks EBNA-1 binding to DNA; EBNA-1 DNA binding, fluorescence polarization; inhibition, % at 14.8 µM; 300,000 compounds, 0.34% hits; in the data active means inhibition above about 28%
MsrA act: activates bovine MsrA enzyme. purified bovine MsrA, absorbance read-out. activation, % at 10.6 µM. 360,000 compounds, 0.3% hits; in the data active means activation above about 7.5%;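 further: 0% = vehicle and 100% = reference activator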
PP1 counter: blocks human PP1-alpha phosphatase, a PP5 counter-screen | 320,000 compounds, 0.9% hits | inhibition, % at 6.7 µM | P62136 | purified PP1alpha, OMFP fluorescence | AID 2235;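 active means inhibition above the mean inhibition of all tested compounds plus 3 SD, computed separately for each screening campaign, cut at about 15% in these data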
Target sequence (P62136 whole entry, looked up): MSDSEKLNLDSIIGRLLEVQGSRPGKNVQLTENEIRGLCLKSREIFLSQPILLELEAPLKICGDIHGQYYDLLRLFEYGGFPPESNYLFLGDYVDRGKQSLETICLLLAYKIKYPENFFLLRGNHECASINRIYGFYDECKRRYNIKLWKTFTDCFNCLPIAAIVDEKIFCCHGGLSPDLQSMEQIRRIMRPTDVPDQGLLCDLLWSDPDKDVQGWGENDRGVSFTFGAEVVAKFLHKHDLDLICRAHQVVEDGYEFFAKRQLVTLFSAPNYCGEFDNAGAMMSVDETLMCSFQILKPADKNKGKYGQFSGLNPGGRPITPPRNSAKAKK
ZTA counter: counter-screen for EBNA-1 inhibitors: inhibitors of Epstein-Barr virus ZTA. P03206. ZTA-DNA binding, fluorescence polarization. inhibition, % at 11 µM. 320,000 compounds, 0.15% hits. AID 2234; in the data active means inhibition above about 33%
PP5 inh: inhibitors of human protein phosphatase 5 (PP5); purified PP5c, OMFP substrate fluorescence; inhibition, % at 6.7 µM; 320,000 compounds, 0.18% hits; AID 1987;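 active means inhibition above the campaign's mean inhibition across all tested compounds plus 3 SD, cut at about 9.5% in these data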;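 further: 0% = DMSO only and 100% = 100 µM cantharidin control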
Active calls of the source: *; . = no result shown. Rows were chosen to be rich in hits. Some 2.3% of all compounds tested hit in one or more screens of this group.

SMILES	MsrA inh	EBNA-1 inhibitor	MsrA act	PP1 counter	ZTA counter	PP5 inh
COc1cccc(N2C(=O)c3cccnc3C2O)c1 (stereo unspecified)	-0.1	.	-3.1	.	.	.
NC(=O)c1ccsc1NC(=O)CS(=O)(=O)c1ccc(F)cc1	0.3	-2.5	-2.1	-3.9	-1.0	-0.1
O=C(NCC1OCCc2ccccc21)c1ccc(NC(=O)c2ccc(Cl)cc2)cc1 (stereo unspecified)	-0.8	32.1*	-3.6	12.4	0.8	1.9
COc1cc(CNc2ccc(N3CCCC3)cc2)ccc1OCc1ccccc1F	.	65.1*	-3.9	9.9	79.2*	0.7
COCCNC(=O)c1cccc(OC2CCN(Cc3ccc(OC(F)F)cc3)CC2)c1	-1.6	-3.7	-4.8	1.5	0.5	1.0
CCCOC(=O)/C(=C\C=C\c1ccccc1)NC(=O)c1ccccc1	1.9	-22.0	-15.7	0.0	-4.6	4.2
CC1CCCN(C(=O)COC(=O)c2ccc3[nH]c4c(c3c2)CCCC4)C1 (stereo unspecified)	-1.0	5.8	-2.6	-1.8	4.7	0.8
CCn1ncc([N+](=O)[O-])c1C(=O)Nc1nc2cccc(C)c2s1	-0.5	-1.8	-6.0	-0.4	4.5	3.1
COc1cc(/C=N/NC(N)=S)ccc1OCC(=O)Nc1ccc(C)cc1	1.0	47.1*	-11.2	0.9	34.1*	3.3
CCN1CCc2nc3sc(C(=O)N4CCc5ccccc5C4)c(N)c3cc2C1	-0.1	-13.7	-3.8	12.4	-8.3	3.6
CC(/C=C1\SC(=S)N(CCCC(=O)Nc2ccc(C(=O)O)c(O)c2)C1=O)=C\c1ccccc1	.	17.5	.	17.2*	22.9	0.6
CCN(CC)c1ccc(C2N(C(=O)N3CCOCC3)CCN2S(=O)(=O)c2ccc(C)cc2)cc1 (stereo unspecified)	4.6*	8.6	-12.2	-5.4	12.6	0.3
CC(=O)Nc1nc2cc3c(cc2s1)OCO3	0.3	7.9	-2.0	4.9	10.5	0.9
CCOC(=O)c1c(NC(=O)CSc2nc3nc(C)cc(C)n3n2)sc(CC)c1C	0.3	2.5	-9.3	-0.8	6.8	-1.8
Oc1ccc(/C=N/n2c(-c3ccccc3)n[nH]c2=S)cc1Br	4.6*	.	0.7	.	.	.
O=C(N/N=C/c1ccc(Cl)cc1)c1cc(-c2cccnc2)nc2ccccc12	0.2	-3.2	-1.8	16.9*	9.1	2.0
OCCC1CN(CC2CCCCC2)CCN1C1CCCC1 (stereo unspecified)	0.8	7.1	-6.8	-1.0	5.7	0.4
CN1CCN(C(=O)Nc2cccc(-c3ccccc3)c2)CC1	4.6*	1.4	-4.5	-4.7	10.7	0.8
Cc1ccc(S(=O)(=O)N2[C@@H](c3ccccc3)C(C(=O)O)=CC[C@H]2c2ccc(C(C)C)cc2)cc1	-0.1	8.8	-2.4	15.4*	0.3	4.4
Cc1oc2cc3oc(=O)cc(C)c3cc2c1C	-0.6	-2.2	0.5	-6.0	11.2	1.8
Cc1c(C(=O)NCCN2C(=O)S/C(=C\c3cccnc3)C2=O)cccc1[N+](=O)[O-]	2.3	-1.4	-2.4	-0.9	7.1	-1.6
CCN1C(=O)N/C(=C/c2cc(C)n(Cc3ccccc3)c2C)C1=O	4.6*	-6.7	-7.4	3.6	14.3	-1.3
CCOC(=O)Cc1cc(=O)n2[nH]c(-c3ccc(Cl)cc3)cc2n1	-0.5	11.2	-3.6	15.8*	-16.8	2.9
Cc1nn(-c2ccccc2)c(N2CCCC2)c1/C=N/NC(=O)c1cc(-c2ccccc2)nc2ccccc12	4.6*	-8.9	-4.7	10.2	7.1	3.6
CCN(Cc1ccccc1)S(=O)(=O)c1ccc(C(=O)N(CCCN(C)C)c2nc3cc4c(cc3s2)OCO4)cc1	-1.2	1.1	-1.3	9.2	18.6	1.6
O=C(O)c1cccc(CSc2nc(-c3ccc(Cl)cc3)cc(C(F)(F)F)n2)c1	0.6	-0.3	-1.6	16.6*	1.2	6.1
Cc1ccc(S(=O)(=O)N2CCN(C(=O)N3CCOCC3)C2C(C)C)cc1 (stereo unspecified)	1.8	2.4	-2.1	-3.4	0.7	3.4

Compound activity (PubChem BioAssay)
